In PubChem BioAssay AID463173 (ICCB-Longwood Screening Facility, Harvard Medical School, 2010):
Hit rate of the full screen: of about 52,000 compounds, about 4,300 (8.3%) were called active. Shown is part of a subset that was picked to be rich in actives. Unmarked numbers belong to inactive results. No stated cut-off is given here; in the data, active means survival mostly below about 52% (no sharp cut-off); inactive means mostly above about 56%.

Test system: DeltatarO mutant
Test: growth inhibition of S. aureus wild type versus tarO mutant, primary screen, teichoic acid synthesis inhibitors, RN4220, OD600 (AID 463173)
Conditions: OD600, 18 h, active compounds read low, screened at 18.75 µg/mL (by protocol)

| SMILES | survival |
| --- | --- |
| O=C1Nc2nc(=O)nc3[nH]c(=O)nc(n23)N1 | 97% |
| CC(C)Cc1cc(C(=O)O)nc(=O)[nH]1 | 105% |
| CCCSCCCNC(=O)c1ccc2c(c1)sc1nc(-c3ccc(OCC)cc3)cn12 | 55% |
| COc1ccc(CNC(=O)COCc2cc(-c3cccs3)on2)cc1 | 107% |
| COc1ccc(Cn2c(C(=O)O)c(CNCCc3ccccc3Cl)c3ccc(C)cc32)cc1 | 80% |
| Cc1ccc(Cn2c(=O)c3ccccc3n3c(-c4ccccc4)nnc23)cc1 | 86% |
| CC(C)C(=O)Nc1ccc(N2CCN(C(=O)c3ccccc3)CC2)cc1 | 101% |
| CC(C)(C)OC(=O)N1CCC(c2c(C(=O)NC3CCN(Cc4ccccc4)CC3)cnn2-c2cccc(F)c2)CC1 | 92% |
| CC(=O)N1CCN(C(=O)C(=O)Nc2c3c(nn2-c2ccc(Cl)cc2)CSC3)CC1 | -1% (active) |
| CC(=O)c1cccc(NC(=O)Cn2c(=O)c(CNc3ccc(C)cc3)cc3cc4c(cc32)OCCO4)c1 | 91% |
| CCOC(=O)c1ccc(NS(=O)(=O)c2ccc3c(c2)CCN3C(=O)CC)cc1 | 79% |
| Cc1ccc(CNC(=O)c2cc3c(=O)n(Cc4ccco4)ccc3nc2C)cc1 | 87% |
| COc1cc(OC)cc(N2C(=O)CSC23C(=O)Nc2ccccc23)c1 (stereo unspecified) | 99% |
| O=C(NCC(c1cccnc1)N1CCN(c2ccccc2F)CC1)c1ccc(F)cc1 (stereo unspecified) | 92% |
| CCCOc1ccc(/C=C/C(=O)Nc2sc3c(c2C(=O)OCC)CCC(C)C3)cc1OC (stereo unspecified) | 51% |
| CCOC(=O)c1cccc(NC(=O)Cn2nc3c(cc2=O)CCCC3)c1 | 37% (active) |
| COc1cc(-c2nc(Cn3nnc(C(=O)Nc4cccc(Cl)c4)c3C)c(C)o2)cc(OC)c1OC | 80% |
| Cc1oc(-c2ccccc2F)nc1CSCC(=O)NCc1ccccc1 | 41% (active) |
| Cc1ccccc1NC(=O)Nc1nnc(N(C)Cc2ccccc2)s1 | 85% |
| CC(C)(C)c1ccc(C(=O)N2CCC(C(=O)O)CC2)cc1 | 68% |
| CCOc1ccc(C(=O)Nc2nnc(S(=O)(=O)N(CC)c3ccccc3C)s2)cc1 | 44% (active) |
| CC(NC(=O)c1ccc2c(c1)N(Cc1ccc(Cl)cc1)C(=O)c1ccccc1S2(=O)=O)c1ccccc1 (stereo unspecified) | 90% |
| CCCCCOc1ccc(NC(=O)Cn2c(-c3cncs3)nc3ccccc32)cc1 | 86% |

| SMILES | survival |
| --- | --- |
| COc1ccc(-n2cc(C(=O)OCc3ccc(F)c(F)c3)c3ccccc3c2=O)cc1 | 98% |
| Brc1ccc(-c2cn3cc(Cc4ccccc4)sc3n2)cc1 | 64% |
| Cc1ccc(S(=O)(=O)NCC(c2ccc(N(C)C)cc2)N2CCc3ccccc32)cc1 (stereo unspecified) | 0% (active) |
| Cc1ccccc1NS(=O)(=O)c1ccc(Br)s1 | 109% |
| CNc1ccc(-c2nc(-c3ccncc3)no2)cc1[N+](=O)[O-] | 108% |
| CCOc1ccc2nc3c(cc2c1)CN(CCO)C(=Nc1cccc(OC)c1)S3 | 47% (active) |
| COCCCNC(=O)Cn1c(=O)nc(-c2ccccc2)c2ccccc21 | 78% |
| CC(=O)c1ccc(C(=O)N(Cc2cccnc2)c2nc3c(Cl)cccc3s2)cc1 | 91% |
| Cc1cccc(N(CC(O)Cn2c3ccccc3c3ccccc32)S(=O)(=O)c2ccc(F)cc2)c1 (stereo unspecified) | 58% |
| CCc1ccccc1NC(=O)Cn1nc(-c2cc(C)ccc2C)c2c(c1=O)CCCC2 | 41% (active) |
| CCc1ccc2oc(C(=O)NCC(c3ccc(OC)cc3)N3CCCCC3)c(C)c2c1 (stereo unspecified) | 81% |
| COC(=O)c1ccc2c(c1)N(CC(=O)Nc1cccc(Cl)c1C)C(=O)c1ccccc1S2 | 74% |
| Cc1nnc2c3ccccc3nc(N3CCN(c4cccc(Cl)c4)CC3)n12 | 92% |
| COc1ccc(NC(=O)Cn2c(C)cc3ccccc3c2=O)c(OC)c1 | 59% |
| Cc1oc2ccc(O)c(CN3CCCC3)c2c1C(=O)Nc1cccc(Cl)c1C | 71% |
| CC(C)CCNC(=O)c1ccc2c(c1)N(Cc1cccc(Cl)c1)C(=O)c1ccccc1S2 | 83% |
| Cc1cc(C)c(S(=O)(=O)NCc2csc(-c3ccccc3)n2)c(C)c1 | 34% (active) |
| COc1ccc2c(Sc3ccc(Cl)cc3)c(C(=O)NCCCN3CCCCC3)[nH]c2c1 | -1% (active) |
| CC(C)c1ccc(Nc2ncnc3onc(-c4ccc(F)cc4)c23)cc1 | 80% |
| COc1ccc(CNC(=O)CSc2nc(-c3ccc(OC)c(OC)c3)cc(C(F)(F)F)n2)cc1 | 72% |
| COC(=O)c1cc(NC(=O)Cn2nc(-c3ccc(C)c(C)c3)ccc2=O)cc(C(=O)OC)c1 | 65% |
| C/C(=C\C(=O)c1cccnc1)Nc1ccccc1O | 103% |
| Cc1ccc(CNc2ncnc3c2c(-c2ccccc2)cn3-c2ccccc2)cc1 | 90% |
